Bioassay records: PubChem, National Center for Advancing Translational Sciences (NCATS)
KB-3-1 cytotox = kills parental KB-3-1 adenocarcinoma cells | KB-3-1 viability, CellTiter-Glo ATP luminescence, 72 h | Potency, µM (top dose mostly 46.1 µM), hits mostly cytotoxic | 400,000 tested, 1.4% active; also: potency is read from the fitted curve at half-maximal effect; % is scaled to controls: 0 for no effect and ±100 for the full control effect; nearly all actives have a fitted effect of over 60% in size
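Cytotoxicity measured as CellTiter-Glo luminescence after 72 h at 37 C. Compound titrations were pinned onto drug-naive KB-3-1 parental adenocarcinoma cells grown in DMEM with 10% FBS, and normalized data fitted to concentration-response curves.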
D3 ag = D3 dopamine receptor (human) agonism | P35462 | D3R DiscoveRx beta-arrestin cells, luminescence, 90 min | max activation, % | 410,000 tested, 0.58% active | AID 652048; in the data active = max activation above about 30%; also: 0% is about no effect
Target sequence (P35462 whole entry, looked up): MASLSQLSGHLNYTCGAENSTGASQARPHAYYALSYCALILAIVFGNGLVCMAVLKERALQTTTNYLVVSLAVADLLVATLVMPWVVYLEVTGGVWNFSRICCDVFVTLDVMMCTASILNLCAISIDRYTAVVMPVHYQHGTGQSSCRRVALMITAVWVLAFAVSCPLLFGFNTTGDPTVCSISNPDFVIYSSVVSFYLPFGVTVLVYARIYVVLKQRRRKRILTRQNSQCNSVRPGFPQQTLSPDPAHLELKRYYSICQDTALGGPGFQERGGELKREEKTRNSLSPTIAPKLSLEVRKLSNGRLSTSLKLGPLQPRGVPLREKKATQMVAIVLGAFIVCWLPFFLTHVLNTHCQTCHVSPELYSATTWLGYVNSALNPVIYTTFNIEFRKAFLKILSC
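Cells at 1500/well, incubated overnight, then treated with pinned compounds (dopamine as control) for 90 min at 37 degrees C. DiscoveRx reagent added for 30 - 60 minutes at room temperature; luminescence read.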
DRD3 antagonist = D3 dopamine receptor (human) antagonism. max response, negative = inhibition, %. AID 652054. 360,000 tested, 2.5% active. D3R cells, DiscoveRx beta-arrestin luminescence, antagonist mode; hits give low values; in the data active = max response below about -50%; inconclusive = no clear call, values can overlap the other calls; also: % is scaled to controls: 0 for no effect and ±100 for the full control effect
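Cells expressing the human receptor were seeded at 1500 cells/well, incubated overnight at 37 degrees C in 5% CO2, then exposed to library compounds with dopamine controls for 90 minutes at 37 degrees C before luminescent detection.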
KB-V1 cytotox = KB-V1 MDR subline cytotoxicity; Potency, µM (series often up to 46.1 µM), actives largely listed as cytotoxic; KB-V1 MDR cells viability, CellTiter-Glo, 72 h; 400,000 tested, 3.4% active; AID 1347076; also: potency is read from the fitted curve at half-maximal effect; % is scaled to controls: 0 for no effect and ±100 for the full control effect; nearly all actives have a fitted effect of over 60% in size
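Cells of the MDR subline KB-V1 are plated, dosed with compound at multiple concentrations, and incubated 72 h at 37 degrees C; CellTiter-Glo is then added and luminescence read after 10 min.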
MCF10A rereplic = DNA re-replication induction in MCF 10a cells | 350,000 tested, 2.9% active | MCF 10A DNA re-replication, Hoechst nuclear intensity, 48 h | Potency, µM (series often up to 46.1 µM), for the others: at the top dose activity, positive = re-replication, hits mostly activators | AID 624296; also: potency is read from the fitted curve at half-maximal effect; % of control where 0% means no effect; nearly all actives have a fitted effect of over 50% in size
SW480 rerep = induces DNA re-replication in SW480 colon adenocarcinoma cells; Potency, µM (doses to about 46.1 µM), for inactives: at the top dose re-replication activation, hits mostly activators; SW480 DNA re-replication, Hoechst DNA content imaging, 48 h; 340,000 tested, 1.8% active; also: potency is read from the fitted curve at half-maximal effect; % of control where 0% means no effect; nearly all actives have a fitted effect of over 55% in size
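First, 250 cells per well were seeded. Next, compound or vehicle (23 nL) was pinned in, plates sat 48 hr at 37 C. Finally Hoechst was added for 40 min before fluorescence scanning.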
Starred values were filed as active, the others as inactive; i = inactive; ? = inconclusive; . = no result given; ! = not active in a repeat; [ ] = dose if it differs, or a comment. Compounds with a hit are over-represented: about 8.9% of the library has one in this group of screens. Unless noted, calls follow the shape of the dose curve; as a rule, active = well fitted curve in the direction sought with a large enough effect; inconclusive = small, poorly fitted or top-dose-only effect, or another doubt; inactive = no such curve, though single readings can be large; an effect the other way counts as inactive or inconclusive.

SMILES | KB-3-1 cytotox | D3 ag | DRD3 antagonist | KB-V1 cytotox | MCF10A rereplic | SW480 rerep
O=C(N/N=C/c1ccccc1)c1n[nH]c2c1CCCC2 | ? | 2 | -24 | ? | ? | ?
CNC(=S)NNC(=O)Cc1ccccc1 | i | -6 | 12 | i | 6% | 2%
Cc1ccccc1CNC(=O)C1CCN(S(=O)(=O)Cc2ccccc2)CC1 | i | 1 | . | i | . | .
Cc1ccc(C)c(C2NC(=O)c3ccccc3N2)c1 (stereo unspecified) | ? | -1 | -8 | i | 2.3µM* | 7.3µM*
Clc1cccc(-c2ccc(-c3nc4ccccn4c3NCc3ccccc3)cc2)c1 | i | 8 | 22 | i | 16µM* | ?
CCC(C)NC(=O)Cn1c(=O)n(-c2ccc(C)c(C)c2)c(=O)c2c3c(sc21)CCCCC3 (stereo unspecified) | i | 8 | . | ? | . | .
CCc1nn2c(N)c(/C=C3\C=Nc4ccccc43)c(=O)nc2s1 | ? | -10 | -50*! | i | ? | -12%
O=C(NCc1cccc(F)c1)C1=Cc2cc(Br)ccc2OC1 | i | -3 | . | i | . | .
O=C(Cn1cc(COc2c(F)c(F)cc(F)c2F)nn1)c1ccc(O)cc1 | i | 1 | -79* | i | -31% | -3%
COc1ccc2sc(-c3ccccc3OC)c(-c3ccc(OC)nc3)c2c1 | i | -12 | ? | i | 23µM* | -4%
CCOc1ccc(NC(=O)CC2C(=O)N(c3ccc(C)cc3)C(=O)N2Cc2ccc(OC)cc2)cc1 (stereo unspecified) | i | -2 | . | i | . | .
COc1ccc(-c2cc(-c3nnc(COC(=O)CC4CC5CCC4C5)o3)c3ccccc3n2)cc1OC (stereo unspecified) | ? | 5 | 3 | 9.2µM* | ? | 2.6µM*
c1ccc(Cn2nnc3c(N4CCCC4)ncnc32)cc1 | i | -11 | -5 | 18µM* | 3% | -9%
C=CCC1Cc2c(Br)cccc2C(CC=C)N1 (stereo unspecified) | i | 8 | 0 | i | 0.92µM* | -24%
COc1ccc(C(=O)Nc2nnc(SCC(=O)NCc3ccco3)s2)c(OC)c1 | i | 1 | -1 | i | -17% | -8%
CN(CCOc1ccccc1Cl)Cc1ccccc1 | i | 5 | -76* | i | ? | 12%
O=C(NCCCN1CCc2ccccc2C1)C1CCN(c2nnc(-n3cccc3)s2)CC1 | i | -9 | -82* | i | 0% | -5%
Cc1ccc(C(=O)N2CCN(c3ccc(F)cc3)CC2)cc1NC(=O)c1nsc2ccccc12 | i | -5 | . | i | . | .
Cc1ccc2c(c1)cc(C(=O)Nc1ccc(F)cc1F)n2C | ? | 6 | . | i | . | .
CSc1nc(N2CCOCC2)c2c3c(sc2n1)CCC3 | i | 11 | -65* | i | 5% | -3%
O=C(Nc1nccs1)[C@@H]1CCCN1C(=O)c1cccs1 | i | 0 | -2 | i | -46% | 0%
COc1ccc(OC)c(CCNC(=O)c2ccc3c(c2)N(Cc2ccc(F)cc2)CCS3)c1 | ? | -4 | -4 | ? | 13µM* | 6%
CCCOc1ccc(-c2nonc2NC(=O)c2oc3ccc(C)cc3c2C)cc1OCCC | i | 2 | . | i | . | .
Cc1ccc(C)c(NC2=NC3(CCCCC3)N=C(N)N2)c1 | 18µM* | -21 | -28 | i | 3% | -5%
Cc1ccc(Cn2nnc3c(=O)n(CC(=O)OCc4ccccc4)cnc32)cc1 | i | -4 | -7 | i | 3% | -4%
SMILES | KB-3-1 cytotox | D3 ag | DRD3 antagonist | KB-V1 cytotox | MCF10A rereplic | SW480 rerep
CC(C)(Cc1ccc(O)cc1)NC(=O)CC(=O)N/N=C/c1ccc(Cl)cc1 | ? | -5 | -13 | i | 13µM* | ?
Cc1ccc(N=C2C(=O)Nc3ccc(Br)cc32)cc1 | i | -20 | -67* | i | ? | ?
Cc1nc2c(C)c(C)c(C)c(C)c2nc1C | i | 7 | 4 | i | ? | 68%
CCN(CC)S(=O)(=O)c1cc(NC(=O)Cn2ncc(Cl)c(Cl)c2=O)ccc1C | ? | -3 | ? | i | ? | ?
CN(C)c1cccc(C(=O)OCC(=O)N2CCc3ccccc3C2)c1 | i | -14 | 4 | i | -6% | 1%
COc1cccc(CNC(=O)CSc2nc(=O)[nH]c3c2CCCC3)c1 | . | 2 | . | . | . | .
COc1ccc(S(=O)(=O)N2CCOCC2)cc1NC(=O)c1ccc2c(c1)OCO2 | i | 53* | -11 | i | ? | 3%
COc1ccc(-c2cnc3c(NC=O)cc(-c4ccc(F)cc4)cn23)cc1OC | 0.21µM* | -1 | 9 | ? | . | .
O=C(Nc1cccn(Cc2c(Cl)cccc2Cl)c1=O)c1ccccc1Cl | ? | 1 | 6 | 5.8µM* | 16% | 1%
COCCCNC(=O)CC1C[C@H](C(=O)N2CCOCC2)[C@@]2(C)c3[nH]c4ccc(OC)cc4c3CCN2C1=O (stereo partly specified) | i | -4 | 7 | i | -4% | ?
CCCn1cc(S(=O)(=O)c2ccc(Cl)cc2)c(=O)c2cc(OC)ccc21 | ? | 2 | 9 | 7.3µM* | ? | ?
Cc1ccccc1C=Nc1ccccc1C(N)=O | 3.7µM* | -10 | -19 | ? | 3.3µM* | 4.1µM*
CCn1c(=O)cc(SCC(=O)N2CCN(c3ccccc3F)CC2)c2ccccc21 | i | 7 | 24 | 23µM*! | ? | -3%
Cc1nc(NCCc2ccc(F)cc2)c2nnn(Cc3ccccc3)c2n1 | i | 5 | 0 | i | ? | 6%
CCCOc1ccc(/C=N/NC(=O)CSCc2ccc([N+](=O)[O-])cc2)cc1OCC | i | -8 | 10 | 16µM* | 0% | -3%
COc1ccc(O)c(/C=N/NC(=O)c2ccc(N3CCCC3=O)cc2)c1 | ? | -10 | -7 | i | 11% | 2.3µM*
Cc1cccc(C(=O)NC(=S)Nc2ccccc2C(F)(F)F)c1 | i | -1 | -29 | ? | 6% | .
COc1ccc(C(=O)/C=C/Nc2ccc([N+](=O)[O-])cc2C)c(OC)c1 | i | 32* | 16 | i | -14% | 25%
CCOc1ccc(N(C(=O)c2ccc(OC)cc2)S(=O)(=O)c2ccc3c(c2)n(C)c(=O)n3C)cc1 | ? | 7 | . | i | . | .
CCCCNC(=O)c1onc(CS(=O)(=O)c2ccccn2)c1C(=O)NCCCC | i | 2 | -4 | i | 14% | -2%
CCCN(CCC)CCNC(=O)CN1C(=O)COc2ccc(S(=O)(=O)N3CCC(C)CC3)cc21 | i | -10 | . | i | . | .
CCc1nc2ccc(C(=O)Nc3cc(-c4ccccc4)ccc3OC)cn2c1N(C=O)CCC(C)C | i | 69* | 6 | i | . | .
